# Experimental data as given in PubChem BioAssay (EPA / NIEHS).
# Values joined by “and” are separate entries in the source; they are usually repeats but may differ in a detail not shown here. Identical values can stand only once. Results filed as inconclusive are left out. Active and inactive are the calls of the source. How the source made its calls: active means hit-call score of the fitted dose curve at least 0.9, where 1 is the maximum; inconclusive means response in the unintended direction; inactive means score below 0.9.
# How the values were obtained:
# [1] = molecular target: human Aurora Kinase A - serine/threonine-protein Kinase 6 (AurA), AURKA (gene 6790) (UniProt O14965); test: NVS_ENZ_hAurA: NovaScreen (NVS) Enzymatic Assay for human Aurora Kinase A - serine/threonine-protein Kinase 6 (AurA) (AID 2283142)
# Outline: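 Cell-free enzymatic assay with human Aurora A, 1 hour after dosing. Fluorescent substrate turnover detected after electrophoretic mobility shift separation of substrate and product. Screened at 25 uM, actives retested in concentration-response up to 50 uM.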
# [2] = molecular target: rat Monoamine Oxidase, MAO-B, Peripheral (MAOBP), Maob (gene 25750) (UniProt P19643); test: NVS_ENZ_rMAOBP: NovaScreen (NVS) Enzymatic Assay for rat Monoamine Oxidase, MAO-B, Peripheral (MAOBP) (AID 2283242)
# [3] = molecular target: human Fibroblast Growth Factor Receptor 1 (FGFR1), FGFR1 (gene 2260) (UniProt P11362); test: NVS_ENZ_hFGFR1: NovaScreen (NVS) Enzymatic Assay for human Fibroblast Growth Factor Receptor 1 (FGFR1) (AID 2283159);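 on AC50: hits lower the signal so potencies describe inhibitors of the kinase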
# Outline: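 Cell-free recombinant kinase with fluorescent substrate, product separated by electrophoretic mobility shift; read 1 hour after dosing, loss of signal relative to DMSO. Initial screen in duplicate at 25 uM, actives followed in concentration series.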
# [4] = molecular target: human Mitogen-Activated Protein Kinase 1 (MAPK 1), MAPK1 (gene 5594) (UniProt P28482); test: NVS_ENZ_hMAPK1: NovaScreen (NVS) Enzymatic Assay for human Mitogen-Activated Protein Kinase 1 (MAPK 1) (AID 2283175)
# Outline: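 Cell-free recombinant human MAPK1 enzymatic assay, fluorescence/electrophoretic mobility shift read at 1 h; loss of signal vs DMSO. Primary screen in duplicate at 25 uM; actives (e.g. ≥30% inhibition) run as concentration-response up to 50 uM.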
# [5] = molecular target: human Phosphatase and Tensin Homolog (PTEN), PTEN (gene 5728) (UniProt P60484); test: NVS_ENZ_hPTEN: NovaScreen (NVS) Enzymatic Assay for human Phosphatase and Tensin Homolog (PTEN) (AID 2283203)
# Outline: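 Cell-free recombinant human PTEN with fluorescent substrate; product separated by electrophoretic mobility shift and read by fluorescence 1 h after dosing. Primary screen in duplicate at 25 uM, actives followed in concentration series versus DMSO.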
# [6] = molecular target: human NIMA (Never In Mitosis Gene A)-Related Kinase 2 (NEK2), NEK2 (gene 4751) (UniProt P51955); test: NVS_ENZ_hNEK2: NovaScreen (NVS) Enzymatic Assay for human NIMA (Never In Mitosis Gene A)-Related Kinase 2 (NEK2) (AID 2283188)
# Outline: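 Cell-free NEK2 enzyme activity after 1 h exposure, read by fluorescence with electrophoretic mobility shift separating substrate and product. Primary screen in duplicate at 25 uM; actives then run as concentration series. Loss of signal versus DMSO scored.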
# [7] = molecular target: Voltage-dependent N-type calcium channel subunit alpha-1B (Rattus norvegicus) (UniProt Q02294); test: NVS_IC_rCaChN: NovaScreen (NVS) Ion Channel Assay for rat Calcium Channel, Type N (CaChN) (AID 2283317)
# [8] = molecular target: rat Oxytocin Receptor (OXT), Oxtr (gene 25342) (UniProt P70536); test: NVS_GPCR_rOXT: NovaScreen (NVS) G Protein-Coupled Receptor Assay for rat Oxytocin Receptor (OXT) (AID 2283330)
# Outline: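 Radioligand displacement on rat uterine membranes, 1 h incubation, filter-based scintillation counting. Chemicals were screened in duplicate at 25 uM, and those passing threshold were retested in concentration-response up to 50 uM. Loss of binding was fitted versus DMSO.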
# [9] = molecular target: human Ephrin type-A Receptor 2 (EphA2), EPHA2 (gene 1969) (UniProt P29317); test: NVS_ENZ_hEphA2: NovaScreen (NVS) Enzymatic Assay for human Ephrin type-A Receptor 2 (EphA2) (AID 2283155)
# Outline: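 Cell-free recombinant EphA2 kinase with specific substrate, 1 h, fluorescence with electrophoretic mobility-shift separation of substrate and product. Primary screen at 25 uM in duplicate; hits retested in singleton concentration-response up to 50 uM, referenced to DMSO.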
# [10] = molecular target: human Neonicotinoid receptor (NNR), CHRNA2 (gene 1135) (UniProt Q15822); test: NVS_LGIC_hNNR_NBungSens: NovaScreen (NVS) Ligand-Gated Ion Channel Assay for human Neonicotinoid receptor (NNR) (AID 2283313)
# Outline: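 Radioligand displacement on human neuroblastoma membranes, 2 h, filter-based scintillation counting. Primary screen in duplicate at 25 uM; chemicals passing threshold (e.g. 30% inhibition) run singleton concentration-response to 50 uM; loss of binding fitted versus DMSO.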
# [11] = molecular target: Norway rat Vesicular Monoamine Transporter (VMAT2), neurotransmitter transporter, Slc18a2 (gene 25549) (UniProt Q01827); test: NVS_TR_rVMAT2: NovaScreen (NVS) Transporter Assay for Norway rat Vesicular Monoamine Transporter (VMAT2), neurotransmitter transporter (AID 2283376);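 further: actives lower the bound radioligand signal below the DMSO level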
# Outline: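 Radioligand displacement binding on rat forebrain tissue preparation, filter-based scintillation read-out 1 hour after dosing. Primary screen in duplicate at 25 uM, then concentration series for actives; loss of signal versus DMSO.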
# [12] = molecular target: human MET Proto-Oncogene, Receptor Tyrosine Kinase (MET), MET (gene 4233) (UniProt P08581); test: NVS_ENZ_hMet: NovaScreen (NVS) Enzymatic Assay for human MET Proto-Oncogene, Receptor Tyrosine Kinase (MET) (AID 2283180)
# Outline: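 Cell-free MET kinase assay using recombinant protein and fluorescent substrate, with mobility-shift separation; read 1 h after dosing. Primary duplicate at 25 uM; actives in singleton concentration-response to 50 uM maximum. Signal loss versus DMSO.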
# [13] = molecular target: human Protein Tyrosine Phosphatase Non-receptor Type 2 (PTPN2), PTPN2 (gene 5771) (UniProt P17706); test: NVS_ENZ_hPTPN2: NovaScreen (NVS) Enzymatic Assay for human Protein Tyrosine Phosphatase Non-receptor Type 2 (PTPN2) (AID 2283207)
# Outline: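 Cell-free recombinant enzyme with fluorescent substrate, product separated by electrophoretic mobility shift; read 1 h after dosing. Primary screen single concentration (25 uM) in duplicate; actives followed in concentration series; loss of signal versus DMSO.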
# [14] = molecular target: human Ephrin type-B Receptor 2 (EphB2), EPHB2 (gene 2048) (UniProt P29323); test: NVS_ENZ_hEphB2: NovaScreen (NVS) Enzymatic Assay for human Ephrin type-B Receptor 2 (EphB2) (AID 2283156)
# Outline: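 Recombinant kinase with fluorescent substrate, product separated by electrophoretic mobility shift, read 1 h after dosing. Duplicate 25 uM screen, then singleton concentration-response to 50 uM max; loss of signal versus DMSO.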
# [15] = test system: rat Monoamine Oxidase, MAO-A, Peripheral (MAOAP), gene 29253; test: NVS_ENZ_rMAOAP: NovaScreen (NVS) Enzymatic Assay for rat Monoamine Oxidase, MAO-A, Peripheral (MAOAP) (AID 2283237)
# Outline: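 Rat liver mitochondrial membranes served as the MAO-A source, with enzyme activity measured by radiometric scintillation counting 1.17 hours after dosing. Loss of signal was fitted against DMSO; primary screen used 25 uM in duplicate, follow-up used concentration series.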
# [16] = molecular target: human Tyrosine Protein Kinase Receptor Tie-2 (Tie2), TEK (gene 7010) (UniProt Q02763); test: NVS_ENZ_hTie2: NovaScreen (NVS) Enzymatic Assay for human Tyrosine Protein Kinase Receptor Tie-2 (Tie2) (AID 2283225)
# Outline: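 Recombinant human Tie2 kinase activity was read cell-free by fluorescence with electrophoretic mobility shift, 1 hour after dosing. The screen used 25 uM in duplicate, then concentration-response up to 50 uM. Signal loss was scored against DMSO.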
# [17] = molecular target: human p21 Activated Kinase 4 (PAK4), PAK4 (gene 10298) (UniProt O96013); test: NVS_ENZ_hPAK4: NovaScreen (NVS) Enzymatic Assay for human p21 Activated Kinase 4 (PAK4) (AID 2283189)
# Outline: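 Cell-free recombinant human PAK4 activity assay; fluorescent substrate and product separated by electrophoretic mobility shift, read 1 h after dosing. Initially tested in duplicate at 25 uM, relative to DMSO baseline.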
# [18] = molecular target: human Matrix Metalloproteinase-1 (MMP1), MMP1 (gene 4312) (UniProt P03956); test: NVS_ENZ_hMMP1: NovaScreen (NVS) Enzymatic Assay for human Matrix Metalloproteinase-1 (MMP1) (AID 2283181)
# Outline: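 Human MMP1 enzyme activity measured by fluorescence 1 h after dosing, cell-free, with a specific substrate. Screened in duplicate at 25 uM; hits (e.g. 30% inhibition) run in concentration-response up to 50 uM; loss of signal versus DMSO.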
# PPP2CA (gene 5515) = PPP2CA (gene 5515) (UniProt P67775); test: NVS_ENZ_hPPP2CA: NovaScreen (NVS) Enzymatic Assay for human Protein Phosphatase 2 Aatalytic subunit Alpha (PPP2CA) (AID 2283199)
# Outline: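 Recombinant human PPP2CA with fluorescent substrate; product separated from substrate by electrophoretic mobility shift, read 1.33 h after dosing. Duplicate single-point at 25 uM, then singleton concentration-response up to 50 uM; loss of signal versus DMSO.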
# [19] = molecular target: rat Acetylcholinesterase (AChE), Ache (gene 83817) (UniProt P37136); test: NVS_ENZ_rAChE: NovaScreen (NVS) Enzymatic Assay for rat Acetylcholinesterase (AChE) (AID 2283233)
# Outline: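 Rat brain membrane acetylcholinesterase activity measured colorimetrically 0.33 h after compound addition, loss of signal relative to DMSO. Primary screen in duplicate at 25 uM; actives re-run as concentration-response with 50 uM top concentration.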
# human Ephrin type-A Receptor 2 (EphA2), EPHA2 (gene 1969), sequence (P29317 whole entry, looked up): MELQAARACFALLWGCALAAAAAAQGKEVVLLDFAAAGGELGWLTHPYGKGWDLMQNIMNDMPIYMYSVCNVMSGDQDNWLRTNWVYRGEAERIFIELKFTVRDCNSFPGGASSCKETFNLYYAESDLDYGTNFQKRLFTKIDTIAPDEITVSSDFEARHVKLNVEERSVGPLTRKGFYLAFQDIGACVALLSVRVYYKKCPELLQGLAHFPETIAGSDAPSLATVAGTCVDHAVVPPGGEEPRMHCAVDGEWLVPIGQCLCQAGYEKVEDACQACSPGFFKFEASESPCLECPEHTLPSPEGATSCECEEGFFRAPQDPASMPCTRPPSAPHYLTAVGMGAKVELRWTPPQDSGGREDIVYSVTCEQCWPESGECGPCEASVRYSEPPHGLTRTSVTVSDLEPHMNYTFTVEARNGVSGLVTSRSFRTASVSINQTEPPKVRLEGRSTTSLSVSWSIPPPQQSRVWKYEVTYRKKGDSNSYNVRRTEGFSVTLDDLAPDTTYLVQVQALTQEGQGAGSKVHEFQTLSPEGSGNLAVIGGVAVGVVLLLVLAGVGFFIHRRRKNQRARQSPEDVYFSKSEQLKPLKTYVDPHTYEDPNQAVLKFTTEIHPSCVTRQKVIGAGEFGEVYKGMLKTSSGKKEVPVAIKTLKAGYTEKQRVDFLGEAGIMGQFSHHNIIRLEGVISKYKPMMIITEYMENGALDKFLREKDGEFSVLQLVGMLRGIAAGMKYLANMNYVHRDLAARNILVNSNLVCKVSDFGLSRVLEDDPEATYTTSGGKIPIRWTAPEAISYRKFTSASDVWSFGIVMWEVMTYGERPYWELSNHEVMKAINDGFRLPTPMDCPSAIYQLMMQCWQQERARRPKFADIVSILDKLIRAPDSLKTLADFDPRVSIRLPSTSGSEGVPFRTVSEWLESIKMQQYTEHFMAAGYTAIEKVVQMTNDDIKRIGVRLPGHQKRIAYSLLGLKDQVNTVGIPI
# human Fibroblast Growth Factor Receptor 1 (FGFR1), FGFR1 (gene 2260), sequence (P11362 whole entry, looked up): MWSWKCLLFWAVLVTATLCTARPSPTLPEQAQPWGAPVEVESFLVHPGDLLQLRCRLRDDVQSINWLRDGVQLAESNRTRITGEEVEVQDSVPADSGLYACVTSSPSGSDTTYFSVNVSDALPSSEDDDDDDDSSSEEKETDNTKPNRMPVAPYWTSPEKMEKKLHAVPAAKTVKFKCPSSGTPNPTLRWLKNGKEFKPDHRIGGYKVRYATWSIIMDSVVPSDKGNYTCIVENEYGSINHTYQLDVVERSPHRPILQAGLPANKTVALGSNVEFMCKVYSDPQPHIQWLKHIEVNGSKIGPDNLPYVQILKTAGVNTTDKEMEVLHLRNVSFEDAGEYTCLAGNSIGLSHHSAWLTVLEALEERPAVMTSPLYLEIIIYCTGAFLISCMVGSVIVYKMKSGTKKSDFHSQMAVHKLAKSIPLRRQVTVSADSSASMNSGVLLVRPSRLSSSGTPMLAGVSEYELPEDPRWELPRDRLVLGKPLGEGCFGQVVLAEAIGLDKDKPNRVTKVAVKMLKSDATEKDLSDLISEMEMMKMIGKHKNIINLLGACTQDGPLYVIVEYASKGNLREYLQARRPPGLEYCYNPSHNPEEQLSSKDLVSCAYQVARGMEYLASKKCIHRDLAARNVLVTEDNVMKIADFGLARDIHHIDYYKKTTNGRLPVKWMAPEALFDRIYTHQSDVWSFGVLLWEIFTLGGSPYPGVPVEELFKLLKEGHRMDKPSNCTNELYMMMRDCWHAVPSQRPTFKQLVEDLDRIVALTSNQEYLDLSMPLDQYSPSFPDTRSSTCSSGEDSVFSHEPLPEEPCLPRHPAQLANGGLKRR
# human Phosphatase and Tensin Homolog (PTEN), PTEN (gene 5728), sequence (P60484 whole entry, looked up): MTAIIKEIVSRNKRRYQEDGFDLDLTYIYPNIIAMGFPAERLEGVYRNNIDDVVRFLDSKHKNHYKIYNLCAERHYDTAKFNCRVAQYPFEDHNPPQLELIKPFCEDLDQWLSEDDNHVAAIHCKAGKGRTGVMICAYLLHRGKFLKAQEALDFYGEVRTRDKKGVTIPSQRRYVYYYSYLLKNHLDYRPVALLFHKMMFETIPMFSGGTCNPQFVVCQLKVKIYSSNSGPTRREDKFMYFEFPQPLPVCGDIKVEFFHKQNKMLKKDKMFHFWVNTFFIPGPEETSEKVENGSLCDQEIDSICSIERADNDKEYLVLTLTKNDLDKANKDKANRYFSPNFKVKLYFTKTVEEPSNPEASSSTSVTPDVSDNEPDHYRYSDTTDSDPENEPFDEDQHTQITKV
# human MET Proto-Oncogene, Receptor Tyrosine Kinase (MET), MET (gene 4233), sequence (P08581 whole entry, looked up): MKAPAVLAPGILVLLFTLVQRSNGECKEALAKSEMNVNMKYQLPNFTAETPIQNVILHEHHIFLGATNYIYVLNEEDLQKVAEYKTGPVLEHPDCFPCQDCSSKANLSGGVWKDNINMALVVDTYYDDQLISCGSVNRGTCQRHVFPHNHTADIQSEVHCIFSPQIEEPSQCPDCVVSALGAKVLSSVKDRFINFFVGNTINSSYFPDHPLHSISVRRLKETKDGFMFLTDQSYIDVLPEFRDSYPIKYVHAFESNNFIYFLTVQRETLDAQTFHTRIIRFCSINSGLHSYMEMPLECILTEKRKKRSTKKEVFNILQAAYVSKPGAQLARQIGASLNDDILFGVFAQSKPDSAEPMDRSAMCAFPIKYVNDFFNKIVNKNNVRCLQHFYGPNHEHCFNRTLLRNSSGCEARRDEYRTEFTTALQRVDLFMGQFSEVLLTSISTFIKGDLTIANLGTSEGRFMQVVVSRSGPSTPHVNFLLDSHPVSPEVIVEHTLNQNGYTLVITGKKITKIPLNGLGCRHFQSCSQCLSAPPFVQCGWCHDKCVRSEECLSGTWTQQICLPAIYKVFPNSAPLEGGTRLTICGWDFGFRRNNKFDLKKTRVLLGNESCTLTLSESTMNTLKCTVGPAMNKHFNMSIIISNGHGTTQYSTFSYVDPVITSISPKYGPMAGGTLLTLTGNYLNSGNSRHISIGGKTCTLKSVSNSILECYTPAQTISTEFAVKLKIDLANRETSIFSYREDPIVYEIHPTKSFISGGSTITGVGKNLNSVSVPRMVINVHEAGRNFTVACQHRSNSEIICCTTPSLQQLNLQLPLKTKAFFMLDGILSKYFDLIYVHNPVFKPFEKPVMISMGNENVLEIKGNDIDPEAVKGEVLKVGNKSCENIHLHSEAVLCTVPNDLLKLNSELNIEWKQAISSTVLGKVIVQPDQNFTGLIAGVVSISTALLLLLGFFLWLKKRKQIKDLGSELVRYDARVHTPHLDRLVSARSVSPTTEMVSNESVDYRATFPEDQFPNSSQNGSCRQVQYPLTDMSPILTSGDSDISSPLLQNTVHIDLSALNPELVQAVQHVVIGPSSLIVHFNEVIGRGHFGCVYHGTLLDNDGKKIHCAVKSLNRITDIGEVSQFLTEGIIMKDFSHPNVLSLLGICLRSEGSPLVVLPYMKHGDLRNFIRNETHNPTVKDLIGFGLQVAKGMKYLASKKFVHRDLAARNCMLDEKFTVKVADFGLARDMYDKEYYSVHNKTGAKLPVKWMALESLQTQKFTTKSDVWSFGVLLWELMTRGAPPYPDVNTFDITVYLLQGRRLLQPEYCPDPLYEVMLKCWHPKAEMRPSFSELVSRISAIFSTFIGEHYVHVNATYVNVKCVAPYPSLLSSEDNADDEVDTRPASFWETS
# human Mitogen-Activated Protein Kinase 1 (MAPK 1), MAPK1 (gene 5594), sequence (P28482 whole entry, looked up): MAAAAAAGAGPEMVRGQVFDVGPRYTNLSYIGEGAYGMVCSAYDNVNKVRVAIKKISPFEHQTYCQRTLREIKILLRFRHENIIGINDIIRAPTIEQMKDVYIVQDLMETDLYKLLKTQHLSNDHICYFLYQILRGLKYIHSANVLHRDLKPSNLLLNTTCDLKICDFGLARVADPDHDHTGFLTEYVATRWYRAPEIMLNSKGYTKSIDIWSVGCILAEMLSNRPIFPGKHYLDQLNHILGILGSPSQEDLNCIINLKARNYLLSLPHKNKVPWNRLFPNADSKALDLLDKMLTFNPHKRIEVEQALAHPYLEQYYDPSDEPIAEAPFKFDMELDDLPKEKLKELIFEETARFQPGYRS
# human NIMA (Never In Mitosis Gene A)-Related Kinase 2 (NEK2), NEK2 (gene 4751), sequence (P51955 whole entry, looked up): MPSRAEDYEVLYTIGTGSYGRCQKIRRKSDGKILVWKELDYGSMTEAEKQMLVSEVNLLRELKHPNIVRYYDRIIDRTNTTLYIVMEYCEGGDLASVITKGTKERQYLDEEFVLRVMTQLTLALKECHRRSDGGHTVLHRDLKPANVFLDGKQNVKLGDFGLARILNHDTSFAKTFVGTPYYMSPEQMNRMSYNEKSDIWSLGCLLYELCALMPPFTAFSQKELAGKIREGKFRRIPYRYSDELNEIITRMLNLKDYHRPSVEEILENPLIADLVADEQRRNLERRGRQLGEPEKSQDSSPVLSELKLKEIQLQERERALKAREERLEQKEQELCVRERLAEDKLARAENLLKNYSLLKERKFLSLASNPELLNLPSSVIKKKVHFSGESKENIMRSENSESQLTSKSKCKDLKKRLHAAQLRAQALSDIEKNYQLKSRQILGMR
# human Aurora Kinase A - serine/threonine-protein Kinase 6 (AurA), AURKA (gene 6790), sequence (O14965 whole entry, looked up): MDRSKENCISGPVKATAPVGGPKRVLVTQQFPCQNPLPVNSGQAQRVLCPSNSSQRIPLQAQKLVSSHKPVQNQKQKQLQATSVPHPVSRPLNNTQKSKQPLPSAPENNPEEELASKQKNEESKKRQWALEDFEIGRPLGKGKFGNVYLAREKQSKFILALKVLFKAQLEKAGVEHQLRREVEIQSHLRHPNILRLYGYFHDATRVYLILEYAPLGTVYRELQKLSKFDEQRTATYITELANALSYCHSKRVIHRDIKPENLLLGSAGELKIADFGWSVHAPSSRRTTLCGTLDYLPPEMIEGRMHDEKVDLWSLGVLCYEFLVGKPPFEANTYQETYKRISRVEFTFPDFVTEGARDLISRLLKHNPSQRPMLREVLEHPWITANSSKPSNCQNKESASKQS
structure (smiles),measurement,setting,value
CC=Cc1ccc(O)c(OC)c1,outcome,[1],inactive
same,outcome,[2],inactive
CCc1c(C(=O)NN2CCCCC2)nn(-c2ccc(Cl)cc2Cl)c1-c1ccc(Br)cc1,outcome,[1],inactive
same,outcome,[3],inactive
same,outcome,[4],inactive
same,outcome,[5],inactive
O=C(O)Cc1cc(I)c(Oc2ccc(O)c(I)c2)c(I)c1,AC50,[1],1.37 µM (active)
same,outcome,[6],inactive
CC(C)(C)c1csc(-c2cc3cc(OCc4ccccc4CC(=O)O)ccc3o2)n1,outcome,[1],inactive
same,outcome,[6],inactive
same,outcome,[7],inactive
OCCOCCOCCO,outcome,[1],inactive
same,outcome,[5],inactive
same,outcome,[8],inactive
N#C[C@@H]1CC(F)(F)CN1C(=O)CNC1CC2CCC(C1)N2c1ncccn1 (stereo not given in full),outcome,[9],inactive
O=C(c1ccc(OCCN2CCCCC2)cc1)c1c(-c2ccc(O)cc2)sc2cc(O)ccc12,outcome,[1],inactive
same,AC50,[3],36.2 µM (active)
same,AC50,[2],10.8 µM (active)
same,AC50,[10],16.7 µM (active)
same,AC50,[11],563 nM (active)
O=C(Nc1ccc([N+](=O)[O-])cc1Cl)c1cc(Cl)ccc1O,outcome,[1],inactive
same,outcome,[4],inactive
Cc1ncc([C@@H](CCCCCCc2ccc3c(n2)NCCC3)CC(=O)O)cn1,outcome,[1],inactive
same,outcome,[3],inactive
same,outcome,[4],inactive
same,outcome,[12],inactive
same,outcome,[5],inactive
same,outcome,[13],inactive
COCCO,outcome,[14],inactive
same,outcome,[3],inactive
same,outcome,[4],inactive
Cc1ncc(CO)c(CO)c1O,outcome,[9],inactive
O=C(N[C@@H](c1ccccc1)[C@@H]1CCCCN1)c1cccc(C(F)(F)F)c1Cl,outcome,[1],inactive
same,outcome,[15],inactive
O=C(Oc1ccccc1)c1cccc(C(=O)Oc2ccccc2)c1,outcome,[1],inactive
same,outcome,[3],inactive
same,outcome,[12],inactive
same,outcome,[5],inactive
same,outcome,[16],inactive
CN(C)C(=O)NC1(c2ccccc2)CCN(CC[C@@]2(c3ccc(F)c(F)c3)CN(C(=O)c3ccccc3)CCO2)CC1,outcome,[1],inactive
same,outcome,[3],inactive
CC/C(=C(\c1ccccc1)c1ccc(OCCN(C)C)cc1)c1ccccc1,outcome,[1],inactive
same,AC50,[3],33.5 µM (active)
same,outcome,[12],inactive
c1cc(-c2ccncc2)ccn1,outcome,[3],inactive
O=C(O)c1cccc(Oc2ccccc2)c1,outcome,[1],inactive
same,outcome,[9],inactive
same,outcome,[3],inactive
same,outcome,[12],inactive
O=C(O)c1ccc2c(c1)nc(C(=O)NC1CCN(C3CC3)CC1)n2Cc1cc(-c2ccc(Cl)s2)on1,outcome,[1],inactive
same,outcome,[3],inactive
same,outcome,[12],inactive
c1ccc2ccccc2c1,outcome,[1],inactive
same,outcome,[4],inactive
same,outcome,[12],inactive
same,outcome,[17],inactive
same,outcome,[5],inactive
COc1ccc2sc(C(=O)Nc3nnn[nH]3)c(OC(C)C)c2c1,AC50,[1],9.98 µM (active)
same,outcome,[3],inactive
same,outcome,[18],inactive
CC/C(=C(/CC)c1ccc(O)cc1)c1ccc(O)cc1,outcome,[1],inactive
same,AC50,[3],37 µM (active)
same,outcome,[6],inactive
same,outcome,PPP2CA (gene 5515),inactive
same,outcome,[5],inactive
same,outcome,[13],inactive
same,AC50,[11],12 µM (active) and 14.7 µM (active) and 20.5 µM (active)
CC(C)NCC(O)c1ccc(O)c(O)c1 (stereo not given),outcome,[3],inactive
O=C(Nc1ccc(Cl)cc1)Nc1ccc(Cl)c(Cl)c1,outcome,[9],inactive
same,outcome,[19],inactive
